Experimental data published in PubChem BioAssay (NCI).
The panel holds about 79,000 compounds, 15% with a hit somewhere; the sample as a whole holds those more often. No stated cut-off is given here; in the data, active means growth inhibition above about 70%; inactive means the rest.

Assays:
[1] = NCI Yeast Anticancer Drug Screen. Data for the rad50 strain (AID 155);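 further: 0% = growth of vehicle-only cultures of the same strain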; conditions: S. cerevisiae rad50 strain growth inhibition; at 50.0 µM; stronger effect = higher value
Method in brief: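 Inhibition values express reduced yeast growth in compound-treated cultures relative to vehicle-treated controls.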

[2] = NCI Yeast Anticancer Drug Screen. Data for the mec2-1 strain (AID 157); conditions: S. cerevisiae mec2-1 strain, at 50.0 µM, stronger effect = higher value
Method in brief: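 Mutant yeast (mec2-1) grown with compound; growth inhibition relative to vehicle control reported.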

[3] = NCI Yeast Anticancer Drug Screen. Data for the sgs1 mgt1 strain (AID 161);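 further: 0% = growth of cultures given vehicle only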; conditions: S. cerevisiae sgs1 mgt1 strain, at 50.0 µM, stronger effect = higher value
Method in brief: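 Yeast cells carrying a defined DNA-repair defect were exposed to test compounds. Growth inhibition was measured relative to vehicle-treated controls.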

[4] = NCI Yeast Anticancer Drug Screen. Data for the cln2 rad14 strain (AID 165);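 further: 0% = growth equal to vehicle treated cultures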; conditions: S. cerevisiae cln2 rad14 strain, at 50.0 µM, stronger effect = higher value
Method in brief: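 Readout is yeast growth inhibition versus vehicle-treated controls, using a strain with cln2 and rad14 alterations exposed to compound.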

[5] = NCI Yeast Anticancer Drug Screen. Data for the bub3 strain (AID 167); conditions: S. cerevisiae bub3 mutant strain, at 50.0 µM, stronger effect = higher value
Method in brief: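 Steps: expose the mutant yeast strain to compound; grow alongside vehicle-treated cultures; measure growth; express inhibition against the vehicle cultures.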

[6] = NCI Yeast Anticancer Drug Screen. Data for the mlh1 rad18 strain (AID 175); conditions: S. cerevisiae mlh1 rad18 strain growth inhibition; at 50.0 µM; stronger effect = higher value
Method in brief: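 Genetically defined yeast (DNA repair-deficient) exposed to compounds; growth inhibition determined relative to vehicle.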

Measured: growth inhibition

Oc1ccc2ccccc2c1-c1c(OC(c2ccccc2)c2ccccc2)ccc2ccccc12
inactive: [1] 5.9% | [2] -19.2% | [3] 0.2% | [4] -29.4% | [5] -4.65% | [6] -13.1%

CCOC(=O)C1=C(C(C)=O)C(c2cccc([N+](=O)[O-])c2)C(C(C)=O)=C(C(=O)OCC)N1
inactive: [1] -1.8% | [2] 4.05% | [3] -8.8% | [4] -2.8% | [5] -13.6% | [6] 7.25%

O=C(CCCO)c1nc2ccccc2s1
inactive: [1] -2.5% | [2] 12.9% | [3] 2.8% | [4] -8.55% | [5] 11.8% | [6] 4.7%

COc1cccc(CCNc2ccncc2N)c1
inactive: [1] -22% | [2] -23.7% | [3] -24.6% | [4] -52.2% | [5] -29.1% | [6] 12.9%

Cc1cn(C2CCN(CC3COC(C)(C)O3)O2)c(=O)[nH]c1=O (stereo not given)
inactive: [1] -13.5% | [2] -11.9% | [3] -26.3% | [4] -24.9% | [5] -5.35% | [6] -19.6%

Cc1ccc2nccc(C)c2c1
inactive: [1] -27.8% | [2] -45.1% | [3] -19.6% | [4] -14.7% | [5] -27.6% | [6] -7.8%

NCC1OC(n2cnc3c(N)ncnc32)CC1O (stereo not given)
inactive: [1] -16.1% | [2] -2.75% | [3] -17.8% | [4] 0.65% | [5] -28.6% | [6] -7.85%

N#CCCC1(CCC#N)CCc2ccccc2C1=O
inactive: [1] 26.6% | [2] 1.2% | [3] 24.6% | [4] 25.9% | [5] 8.1% | [6] 40%

CCCC(=O)OCC(C)(C)CC(C)C
inactive: [1] -9.55% | [2] -57.9% | [3] -10.5% | [4] -5.55% | [5] -14.5% | [6] -24.4%

CN(C)CC1CCCC/C1=N/O (stereo not given)
inactive: [1] 0.5% | [2] -6.75% | [3] -9.4% | [4] -17.5% | [5] 2.55% | [6] -5.15%

CC1=C(C(=O)NCc2ccccc2)C(/C=C/c2ccccc2)C(C(=O)NCc2ccccc2)=C(C)N1
inactive: [1] 46% | [2] 16.1% | [3] 23.7% | [4] -22.1% | [5] 4.55% | [6] 34.3%

O=C1/C(=C\c2ccccc2)Cc2cc3c(cc21)OCO3
inactive: [1] 6.1% | [2] 1.85% | [3] -3.55% | [4] -15.9% | [5] 8.95% | [6] -6.45%

CN(C)CCSS(=O)(=O)O
inactive: [1] -4.9% | [2] -23.1% | [3] -26.3% | [4] 16.6% | [5] -19.1% | [6] -14.2%

CCC(=O)C(C)C(=O)CCC(=O)Nc1cc(Cl)ccc1Cl (stereo not given)
inactive: [1] 21.4% | [2] 18.5% | [3] 18.6% | [4] 20.2% | [5] 18.1% | [6] 19.6%

Cc1ccc(S(=O)(=O)NCNS(=O)(=O)c2ccc(C)cc2)cc1
inactive: [1] -37.5% | [2] -7% | [3] 2.05% | [4] 14% | [5] -15.8% | [6] -35.6%

CCOC(=O)Nc1ccc(Cl)cc1Cl
inactive: [1] -16.3% | [2] -8.2% | [3] -4.7% | [4] -16.7% | [5] -8.75% | [6] 1.15%

Cc1ccc(O)c(C(=O)c2ccc(Cl)c(Cl)c2)c1
inactive: [1] 8.45% | [2] 13.9% | [3] 54.2% | [4] -0.9% | [5] 58.1% | [6] 11.2%

O=C(Nc1ccccc1F)C(c1ccccc1)c1ccccc1
inactive: [1] 14.8% | [2] 8.95% | [3] 3.25% | [4] -1.45% | [5] 11.8% | [6] 4%

Nc1[nH]c(=O)nc2snnc12
inactive: [1] 2.35% | [2] -2.3% | [3] 14.9% | [4] 16.3% | [5] 6.1% | [6] -57.9%

[O-]c1on[n+]2c1c(Nc1ccc(Cl)cc1)nc1ccccc12
inactive: [1] -31.1% | [2] -28% | [3] -22.3% | [4] -21.2% | [5] -36.5% | [6] -39.5%
